In all, about 5,500 compounds went through this assay and about 2,000 (36%) were called active. Roughly 18% stayed inconclusive and do not appear here. Rule as the data show it: active = normalized growth mostly below about 0.91 (no sharp cut-off); inconclusive = no clear call, values can overlap the other calls; inactive = mostly above about 0.92. This is one part of the list.
Assay: chemical genetic growth profiling, strain panel (AID 1159580);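 also: tested at 20 µM; growth read once vehicle control cultures reached saturation at 30 °C; 1 = growth at the plate median or of vehicle wells; lower values mean less growth of the strain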
Conditions: growth OD

Measured: normalized growth

N#C/C(=C\c1cccc(O)c1)C(=O)O
inactive: S. cerevisiae deletion strains, locus YJR075W, strain HOC1, stronger effect = lower value 0.98 | S. cerevisiae deletion strains, locus YKL009W, strain mrt4, stronger effect = lower value 0.989 | S. cerevisiae deletion strains, locus YKL068W, stronger effect = lower value 0.998 | S. cerevisiae deletion strains, locus YKL085W, strain MDH1 (second series), stronger effect = lower value 0.951 | S. cerevisiae deletion strains, locus YKL085W, strain MDH1, stronger effect = lower value 0.951 | S. cerevisiae deletion strains, locus YKL160W, strain elf1, stronger effect = lower value 0.977 | S. cerevisiae deletion strains, locus YKL190W, strain CNB1, stronger effect = lower value 0.99 | S. cerevisiae deletion strains, locus YKR001C, strain vps1, stronger effect = lower value 1 | S. cerevisiae deletion strains, locus YKR026C, strain gcn3, stronger effect = lower value 1 | S. cerevisiae deletion strains, locus YKR091W, strain srl3, stronger effect = lower value 0.976 | S. cerevisiae deletion strains, locus YLL001W, strain dnm1, stronger effect = lower value 1.03 | S. cerevisiae deletion strains, locus YLL026W, stronger effect = lower value 0.974 | S. cerevisiae deletion strains, locus YLL041C, strain sdh2, stronger effect = lower value 0.984 | S. cerevisiae deletion strains, locus YLR027C, strain aat2, stronger effect = lower value 0.985 | S. cerevisiae deletion strains, locus YLR039C, strain RIC1, stronger effect = lower value 1.01 | S. cerevisiae deletion strains, locus YLR058C, strain SHM2, stronger effect = lower value 0.979 | S. cerevisiae deletion strains, locus YLR102C, strain apc9, stronger effect = lower value 0.988 | S. cerevisiae deletion strains, locus YLR113W, strain HOG1, stronger effect = lower value 0.971 | S. cerevisiae deletion strains, locus YLR221C, strain rsa3, stronger effect = lower value 1.02 | S. cerevisiae deletion strains, locus YLR258W, strain gsy2, stronger effect = lower value 0.977 | S. cerevisiae deletion strains, locus YLR262C, strain YPT6 (second series), stronger effect = lower value 0.974 | S. cerevisiae deletion strains, locus YLR262C, strain YPT6, stronger effect = lower value 0.957 | S. cerevisiae deletion strains, locus YLR268W, strain sec22, stronger effect = lower value 0.987 | S. cerevisiae deletion strains, locus YLR320W, strain mms22, stronger effect = lower value 1.03 | S. cerevisiae deletion strains, locus YLR330W, strain CHS5, stronger effect = lower value 0.989 | S. cerevisiae deletion strains, locus YLR342W, strain FKS1 (second series), stronger effect = lower value 1.09 | S. cerevisiae deletion strains, locus YLR342W, strain FKS1, stronger effect = lower value 0.99 | S. cerevisiae deletion strains, locus YLR357W, strain rsc2, stronger effect = lower value 0.988 | S. cerevisiae deletion strains, locus YLR370C, strain arc18, stronger effect = lower value 0.978 | S. cerevisiae deletion strains, locus YLR371W, strain rom2, stronger effect = lower value 1 | S. cerevisiae deletion strains, locus YLR384C, strain iki3, stronger effect = lower value 0.991 | S. cerevisiae deletion strains, locus YLR418C, strain cdc73, stronger effect = lower value 0.964 | S. cerevisiae deletion strains, locus YML016C, strain PPZ1, stronger effect = lower value 1 | S. cerevisiae deletion strains, locus YML032C, strain rad52, stronger effect = lower value 1.02 | S. cerevisiae deletion strains, locus YML120C, strain ndi1, stronger effect = lower value 0.992 | S. cerevisiae deletion strains, locus YML124C, strain tub3, stronger effect = lower value 1 | S. cerevisiae deletion strains, locus YMR058W, strain fet3, stronger effect = lower value 0.997 | S. cerevisiae deletion strains, locus YMR078C, strain ctf18, stronger effect = lower value 0.996 | S. cerevisiae deletion strains, locus YMR125W, strain sto1, stronger effect = lower value 0.991 | S. cerevisiae deletion strains, locus YMR129W, stronger effect = lower value 0.964 | S. cerevisiae deletion strains, locus YMR205C, strain PFK2, stronger effect = lower value 1.02 | S. cerevisiae deletion strains, locus YMR223W, strain ubp8, stronger effect = lower value 1.05 | S. cerevisiae deletion strains, locus YMR231W, strain pep5, stronger effect = lower value 0.991 | S. cerevisiae deletion strains, locus YMR263W, strain SAP30, stronger effect = lower value 0.979 | S. cerevisiae deletion strains, locus YMR307W, strain GAS1, stronger effect = lower value 1.08 | S. cerevisiae deletion strains, locus YNL067W, strain RPL9B, stronger effect = lower value 0.989 | S. cerevisiae deletion strains, locus YNL071W, strain lat1, stronger effect = lower value 0.997 | S. cerevisiae deletion strains, locus YNL128W, strain TEP1, stronger effect = lower value 0.928 | S. cerevisiae deletion strains, locus YNL153C, strain GIM3, stronger effect = lower value 0.984 | S. cerevisiae deletion strains, locus YNL183C, strain NPR1, stronger effect = lower value 0.915 | S. cerevisiae deletion strains, locus YNL209W, strain ssb2, stronger effect = lower value 1 | S. cerevisiae deletion strains, locus YNL233W, strain BNI4, stronger effect = lower value 1.01 | S. cerevisiae deletion strains, locus YNL248C, strain rpa49, stronger effect = lower value 0.963 | S. cerevisiae deletion strains, locus YNL250W, strain rad50, stronger effect = lower value 0.991 | S. cerevisiae deletion strains, locus YNL271C, strain bni1, stronger effect = lower value 1.01 | S. cerevisiae deletion strains, locus YNL298W, strain CLA4, stronger effect = lower value 1 | S. cerevisiae deletion strains, locus YNL307C, strain MCK1, stronger effect = lower value 1.03 | S. cerevisiae deletion strains, locus YNL322C, strain KRE1 (second series), stronger effect = lower value 0.952 | S. cerevisiae deletion strains, locus YNL322C, strain KRE1, stronger effect = lower value 0.979 | S. cerevisiae deletion strains, locus YNR049C, strain mso1, stronger effect = lower value 0.961 | S. cerevisiae deletion strains, locus YNR052C, strain pop2, stronger effect = lower value 0.995 | S. cerevisiae deletion strains, locus YOL006C, strain TOP1, stronger effect = lower value 0.975 | S. cerevisiae deletion strains, locus YOL012C, strain htz1 1.3 | S. cerevisiae deletion strains, locus YOL147C, strain pex11, stronger effect = lower value 0.994 | S. cerevisiae deletion strains, locus YOR001W, strain rrp6, stronger effect = lower value 1.02 | S. cerevisiae deletion strains, locus YOR061W, strain CKA2, stronger effect = lower value 0.96 | S. cerevisiae deletion strains, locus YOR069W, strain VPS5, stronger effect = lower value 0.997 | S. cerevisiae deletion strains, locus YOR070C, strain gyp1, stronger effect = lower value 0.993 | S. cerevisiae deletion strains, locus YOR080W, strain dia2, stronger effect = lower value 0.984 | S. cerevisiae deletion strains, locus YOR083W, strain WHI5, stronger effect = lower value 0.916 | S. cerevisiae deletion strains, locus YOR106W, strain vam3, stronger effect = lower value 0.924 | S. cerevisiae deletion strains, locus YOR136W, strain idh2, stronger effect = lower value 1.01 | S. cerevisiae deletion strains, locus YOR144C, strain elg1, stronger effect = lower value 0.989 | S. cerevisiae deletion strains, locus YOR184W, strain ser1, stronger effect = lower value 1.06 | S. cerevisiae deletion strains, locus YOR231W, strain MKK1, stronger effect = lower value 0.973 | S. cerevisiae deletion strains, locus YOR265W, strain rbl2, stronger effect = lower value 0.964 | S. cerevisiae deletion strains, locus YOR270C, strain vph1, stronger effect = lower value 0.997 | S. cerevisiae deletion strains, locus YOR290C, strain snf2, stronger effect = lower value 0.967 | S. cerevisiae deletion strains, locus YOR316C, strain cot1, stronger effect = lower value 0.986 | S. cerevisiae deletion strains, locus YPL051W, strain arl3, stronger effect = lower value 0.981 | S. cerevisiae deletion strains, locus YPL055C, strain LGE1, stronger effect = lower value 0.96 | S. cerevisiae deletion strains, locus YPL078C, strain atp4, stronger effect = lower value 0.991 | S. cerevisiae deletion strains, locus YPL106C, strain sse1, stronger effect = lower value 0.961 | S. cerevisiae deletion strains, locus YPL240C, strain hsp82, stronger effect = lower value 0.986 | S. cerevisiae deletion strains, locus YPL241C, strain CIN2, stronger effect = lower value 0.987 | S. cerevisiae deletion strains, locus YPL256C, strain CLN2, stronger effect = lower value 0.977 | S. cerevisiae deletion strains, locus YPR119W, strain clb2, stronger effect = lower value 0.987 | S. cerevisiae deletion strains, locus YPR141C, strain kar3, stronger effect = lower value 0.975 | S. cerevisiae deletion strains, locus YPR163C, strain tif3, stronger effect = lower value 0.998 | S. cerevisiae deletion strains, locus YPR167C, strain met16, stronger effect = lower value 0.981 | S. cerevisiae deletion strains, strain wtn01, stronger effect = lower value 0.98 | S. cerevisiae strains, strain wild type, stronger effect = lower value 1.02

Reference: PubChem BioAssay AID1159580 (chemical genetic matrix, 2015)
